Measurements reported in paper PMC5540273 (PLoS ONE, 2017).

Legend:
Conditions in all cases: concentration: 1 μM, replicates: in singlicate; n = 1
KIT = system: KIT
LATS1 = system: LATS1
LATS2 = system: LATS2
LCK = system: LCK
LIMK1 = system: LIMK1
LIMK2 = system: LIMK2
LKB1 = system: T1, LKB1
T1 construct: gene STK11

LOK = system: T2, LOK
T2 construct: gene STK10

LRRK2 = system: LRRK2
LTK = system: LTK
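Also: KINOMEscan kinase panel screen.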

Row | Compound | %Inh (KIT) [%] | %Inh (LATS1) [%] | %Inh (LATS2) [%] | %Inh (LCK) [%] | %Inh (LIMK1) [%] | %Inh (LIMK2) [%] | %Inh (LKB1) [%] | %Inh (LOK) [%] | %Inh (LRRK2) [%] | %Inh (LTK) [%]
1 | O=C(Nc1n[nH]c2nc(-c3nccs3)c(Br)cc12)C1CC1 [SB-742251] | 1 | 24 | 0 | 0 | 0 | 0 | 0 | 0 | 32 | 0
2 | CS(=O)(=O)c1ccc(-c2nc3n(c2-c2ccncc2)CCC3)cc1 [SKF-105942] | 0 | 0 | 0 | 8 | 19 | 0 | 0 | 0 | 0 | 0
3 | CS(=O)(=O)c1ccc(-c2c(-c3ncn[nH]3)sc(N3CCOCC3)c2C#N)cc1 | 28 | 24 | 9 | 8 | 0 | 3 | 0 | 31 | 0 | 28
4 | C[C@@H]1CCCCN1c1cc(-c2ccc3c(N)n[nH]c3c2)nc(N)n1 [GSK2258759] | 4 | 23 | 14 | 0 | 0 | 19 | 0 | 0 | 0 | 0
5 | Cc1cccc(-c2nc(C)cc(Nc3ccncc3)n2)n1 [GSK257997] | 17 | 0 | 0 | 34 | 11 | 19 | 8 | 0 | 0 | 16
6 | COc1cc(Nc2nccc(N3CCC(NC(=O)Nc4cc(C)ccc4C)C3)n2)cc(OC)c1OC (centres unmarked) [GSK1379762] | 78 | 0 | 0 | 21 | 20 | 15 | 0 | 25 | 22 | 67
7 | Cc1cccc(-c2nc(Nc3ccc4[nH]ncc4c3)c3ccccc3n2)n1 [GW857175] | 3 | 1 | 50 | 10 | 6 | 2 | 14 | 19 | 15 | 0
8 | COc1cccc(NC(=O)NC2CCN(c3ccnc(Nc4ccc(F)cc4)n3)C2)c1 (centres unmarked) [GSK1379721] | 63 | 0 | 0 | 1 | 0 | 5 | 25 | 0 | 0 | 0
9 | COc1cc2ncnc(Nc3ccc4nc(-c5ccccc5)[nH]c4c3)c2cc1OC.Cl [GW282450] | 72 | 0 | 0 | 33 | 0 | 0 | 0 | 5 | 0 | 11
10 | CCCc1ccc(S(=O)(=O)NC2CCN(c3ccnc(Nc4ccc(F)cc4)n3)C2)cc1 (centres unmarked) [GSK1379715] | 12 | 0 | 0 | 0 | 14 | 0 | 0 | 0 | 19 | 4
11 | Cc1csc(-c2nc(Nc3ccncc3)c3ccccc3n2)n1 [GW869640] | 12 | 19 | 20 | 2 | 15 | 2 | 43 | 40 | 31 | 18
12 | COc1ccc(C2=C(Nc3cccc(C(=O)O)c3)C(=O)NC2=O)cc1 [SB-390765] | 6 | 26 | 20 | 10 | 100 | 0 | 11 | 28 | 0 | 11
13 | O=C(Nc1n[nH]c2cc(-c3cccc(F)c3F)ccc12)C1CC1 [SB-733894] | 18 | 0 | 22 | 0 | 0 | 0 | 0 | 0 | 0 | 0
14 | Cc1cccc(-c2cc(Nc3ccncc3)c3ccccc3n2)n1 [GSK223675] | 19 | 0 | 22 | 9 | 0 | 0 | 7 | 0 | 0 | 0
15 | Cc1ccccc1-n1cnc2c(N)ncnc21 [SKF-97510] | 0 | 0 | 3 | 100 | 16 | 15 | 0 | 0 | 0 | 0
16 | CN1C(=O)C(Nc2ccc(Cl)c(C(=O)O)c2)=C(c2ccc(Cl)cc2)C1=O [SB-404290] | 1 | 15 | 15 | 23 | 7 | 0 | 18 | 4 | 0 | 9
17 | Nc1ncnc2[nH]c(-c3ccccc3)nc12 [AH5015] | 21 | 0 | 0 | 26 | 15 | 0 | 0 | 0 | 34 | 91.4
18 | O=C(Nc1ccccc1)Nc1cccc(Oc2ccc3nccn3n2)c1 | 100 | 0 | 30 | 33 | 0 | 0 | 24 | 18 | 0 | 0

Row | Compound | %Inh (KIT) [%] | %Inh (LATS1) [%] | %Inh (LATS2) [%] | %Inh (LCK) [%] | %Inh (LIMK1) [%] | %Inh (LIMK2) [%] | %Inh (LKB1) [%] | %Inh (LOK) [%] | %Inh (LRRK2) [%] | %Inh (LTK) [%]
19 | COc1ccc2nc(-c3cccc(C)n3)nc(Nc3ccncc3)c2c1 [GSK204919] | 26 | 0 | 0 | 4 | 20 | 3 | 0 | 0 | 0 | 0
20 | CN(C)CCN(C)C(=O)c1cc(-c2ccncc2)c(-c2ccc(Cl)c(O)c2)o1.Cl.Cl [SB-710397] | 0 | 3 | 0 | 34 | 0 | 0 | 0 | 72 | 0 | 11
21 | Cn1ccc2ncnc(Oc3cccc(C(=O)Nc4ccccc4)c3)c21 | 35 | 0 | 6 | 7 | 100 | 0 | 25 | 0 | 0 | 2
22 | O=C(Nc1ccc2c(c1)OCO2)NC1CCN(c2ccnc(Nc3ccc(F)cc3)n2)C1 (centres unmarked) [GSK1379724] | 54 | 0 | 0 | 12 | 41 | 0 | 0 | 0 | 28 | 0
23 | Cl.NC(=O)c1cccc(Nc2nccc(Nc3ccc(Oc4cccc(Cl)c4)c(Cl)c3)n2)c1 [GW659008] | 46 | 0 | 0 | 68 | 43 | 4 | 0 | 15 | 11 | 0
24 | Cc1cc(N2Cc3ccccc3C2)nc(Nc2ccc(S(=O)(=O)N3CCOCC3)cc2)n1.Cl [GSK1669917] | 0 | 29 | 10 | 4 | 0 | 16 | 12 | 0 | 0 | 0
25 | CC1=C(C(=O)Nc2cc3cn[nH]c3cc2F)C(c2ccc(C(F)(F)F)cc2)CC(=O)N1 (centres unmarked) [GSK429286] | 9 | 0 | 39 | 22 | 0 | 0 | 0 | 0 | 12 | 0
26 | Cc1ccc(C(=O)Nc2ccc(Nc3ccnc4cc(-c5ccccn5)ccc34)cc2O)cc1.Cl [GW440146] | 89 | 0 | 0 | 84 | 0 | 2 | 9 | 14 | 4 | 12
27 | COc1ccccc1-c1ccc2c(NC(=O)C3CC3)n[nH]c2n1 [SB-711239] | 0 | 28 | 8 | 10 | 0 | 5 | 6 | 0 | 0 | 4
28 | Clc1cc(Cl)cc(Nc2ccnc(Nc3cc(Cl)cc(Cl)c3)n2)c1 [GSK175726] | 40 | 0 | 17 | 27 | 10 | 31 | 14 | 0 | 0 | 0
29 | CCn1c(-c2ccccn2)nc2cnccc21 [SB-736398] | 0 | 0 | 0 | 12 | 13 | 0 | 0 | 0 | 31 | 1
30 | Cl.c1ccc(-c2n[nH]cc2-c2ccnc(-c3ccc(CN4CCOCC4)cc3)c2)nc1 [GW776245] | 8 | 3 | 0 | 0 | 5 | 19 | 18 | 0 | 0 | 28
31 | Fc1cc(Cl)ccc1Nc1ccnc2cc(I)ccc12 [GW551191] | 49 | 0 | 0 | 24 | 0 | 0 | 0 | 0 | 37 | 13
32 | COc1ccc(CNC(=O)NC2CCN(c3ccnc(Nc4cc(OC)c(OC)c(OC)c4)n3)C2)cc1 (centres unmarked) [GSK1379748] | 57 | 0 | 11 | 7 | 0 | 0 | 12 | 0 | 0 | 64
33 | Cc1cc(-c2ccc3c(c2)CC[C@@H](N[C@@H](C)c2ccccc2)C3)cnc1N.Cl [GW412617] | 60 | 0 | 0 | 34 | 0 | 0 | 0 | 0 | 33 | 0
34 | CC(C)(C)c1ccc(C(=O)Nc2cn3cc(Cl)ccc3n2)cc1 | 74 | 10 | 0 | 26 | 0 | 0 | 4 | 8 | 0 | 0
35 | COc1cccc(-c2cc(-c3c[nH]nc3-c3ccccn3)ccn2)c1 [GW680338] | 9 | 64 | 0 | 10 | 0 | 15 | 1 | 10 | 6 | 0
